Reference: PubChem BioAssay (NCI)
The panel holds about 79,000 compounds, 15% with a hit somewhere; the sample as a whole holds those more often. Active and inactive are the calls of the source. Cut-off read from the data, not from the text of the source: active = growth inhibition above about 70%; inactive = the rest.

What was measured:
[1] = NCI Yeast Anticancer Drug Screen. Data for the wt2 strain (AID 169);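 note: 0% = growth of vehicle-treated yeast cultures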; conditions: S. cerevisiae wt2 strain growth inhibition, stronger effect = higher value
How it was run: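 Yeast cells were exposed to test compounds, and growth inhibition was measured relative to vehicle-treated controls.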

[2] = NCI Yeast Anticancer Drug Screen. Data for the mlh1 strain (AID 171);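 note: 0% = growth of vehicle-treated control cultures of the same strain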; conditions: S. cerevisiae mlh1 strain growth inhibition, stronger effect = higher value
How it was run: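 Yeast carrying a defined genetic alteration in DNA damage repair or cell cycle control were exposed to test compounds. Growth inhibition was measured relative to vehicle-treated controls.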

[3] = NCI Yeast Anticancer Drug Screen. Data for the sgs1 strain (AID 173);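 note: 0% = growth of vehicle-only control cultures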; conditions: S. cerevisiae sgs1 mutant, stronger effect = higher value
How it was run: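 Yeast mutant strains carrying defined defects in DNA damage repair or cell cycle control were exposed to test compounds. Growth inhibition was scored against vehicle-treated controls.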

[4] = NCI Yeast Anticancer Drug Screen. Data for the mlh1 rad18 strain (AID 175); conditions: S. cerevisiae mlh1 rad18 strain growth inhibition, stronger effect = higher value
How it was run: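 Growth inhibition of the yeast strain was measured after compound exposure and expressed relative to vehicle-treated controls. The strain carries defined defects in DNA damage repair.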

[5] = NCI Yeast Anticancer Drug Screen. Data for the rad18 strain (AID 177); conditions: S. cerevisiae rad18 mutant growth inhibition, stronger effect = higher value
How it was run: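 Yeast carrying a defined DNA damage repair alteration were exposed to compounds. Growth inhibition was expressed relative to vehicle-treated controls.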

[6] = NCI Yeast Anticancer Drug Screen. Data for the rad52 strain (AID 147);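 note: 0% = growth of vehicle-treated control cultures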; conditions: S. cerevisiae rad52 mutant growth inhibition, stronger effect = higher value
How it was run: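 Yeast strain carrying a DNA damage repair alteration was exposed to test compounds. Growth inhibition was measured relative to vehicle-treated controls.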

[7] = NCI Yeast Anticancer Drug Screen. Data for the wt1 strain (AID 149);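 note: 0% = growth of vehicle-treated wt1 cultures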; conditions: S. cerevisiae wt1 strain (SPY 50644) growth inhibition, stronger effect = higher value
How it was run: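 Using yeast strain wt1, compound-induced growth inhibition was determined against vehicle-treated cultures.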

[8] = NCI Yeast Anticancer Drug Screen. Data for the rad50EPP+ strain (AID 151);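 note: 0% = growth of vehicle-treated control cultures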; conditions: S. cerevisiae rad50 mutant strain, stronger effect = higher value
How it was run: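 Yeast strain carrying rad50 alteration (rad50EPP+) exposed to compounds; growth inhibition measured relative to vehicle-treated controls.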

[9] = NCI Yeast Anticancer Drug Screen. Data for the mgt1 strain (AID 153); conditions: S. cerevisiae mgt1 mutant growth inhibition, stronger effect = higher value
How it was run: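 Yeast mgt1 strain (DNA repair/cell-cycle alteration panel) exposed to compounds; growth inhibition measured relative to vehicle-treated controls.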

[10] = NCI Yeast Anticancer Drug Screen. Data for the rad50 strain (AID 155);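 note: 0% = growth of vehicle-only cultures of the same strain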; conditions: S. cerevisiae rad50 strain growth inhibition, stronger effect = higher value
How it was run: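 Relative growth inhibition (compound vs vehicle) was measured in yeast with a defined repair-gene alteration.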

[11] = NCI Yeast Anticancer Drug Screen. Data for the mec2-1 strain (AID 157); conditions: S. cerevisiae mec2-1 strain, stronger effect = higher value
How it was run: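 mec2-1 yeast strain, carrying an alteration in DNA damage repair or cell cycle control, was exposed to compounds; growth inhibition was measured relative to vehicle-treated controls.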

[12] = NCI Yeast Anticancer Drug Screen. Data for the rad14 strain (AID 159);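 note: 0% = growth of vehicle-treated control cultures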; conditions: S. cerevisiae rad14 strain growth inhibition, stronger effect = higher value
How it was run: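 Screen for anticancer potential: a yeast strain altered in DNA damage repair is grown with compound, and reduced growth is quantified against vehicle controls.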

[13] = NCI Yeast Anticancer Drug Screen. Data for the sgs1 mgt1 strain (AID 161);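 note: 0% = growth of cultures given vehicle only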; conditions: S. cerevisiae sgs1 mgt1 strain, stronger effect = higher value
How it was run: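 Yeast cells carrying a defined DNA-repair defect were exposed to test compounds. Growth inhibition was measured relative to vehicle-treated controls.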

[14] = NCI Yeast Anticancer Drug Screen. Data for the CLN2oe strain (AID 163);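 note: 0% = growth of vehicle-only control cultures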; conditions: S. cerevisiae CLN2oe strain, stronger effect = higher value
How it was run: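 Yeast cells carrying a defined cell-cycle control alteration were exposed to test compounds. Growth inhibition was scored against vehicle-treated control cultures.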

[15] = NCI Yeast Anticancer Drug Screen. Data for the cln2 rad14 strain (AID 165);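 note: 0% = growth equal to vehicle treated cultures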; conditions: S. cerevisiae cln2 rad14 strain, stronger effect = higher value
How it was run: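 Yeast carrying cln2 and rad14 alterations (cell cycle control and DNA damage repair) were exposed to compounds. Growth inhibition was measured against vehicle-treated controls.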

[16] = NCI Yeast Anticancer Drug Screen. Data for the bub3 strain (AID 167); conditions: S. cerevisiae bub3 mutant strain, stronger effect = higher value
How it was run: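 Screening used yeast with an engineered genetic alteration affecting cell cycle control. Compound-exposed cultures were compared with vehicle cultures, and reduced growth was taken as inhibition.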

[17] = at 5.0 µM (retest, dose inferred, filed as 0.5)
[18] = at 50.0 µM (retest, dose inferred, filed as 5.0)

Measured: growth inhibition

Cc1nc2ccccc2cc1C[N+]12CN3CN(CN(C3)C1)C2
active: [3]; at 100.0 µM 80% | [5]; at 100.0 µM 83%
inactive: [1]; at 1.2 µM 1% | [1]; at 3.7 µM -5% | [1]; at 11.0 µM 4% | [1]; at 33.0 µM 11% | [1]; at 100.0 µM 46% | [2]; at 1.2 µM -1% | [2]; at 3.7 µM 1% | [2]; at 11.0 µM -6% | [2]; at 33.0 µM 4% | [2]; at 100.0 µM 46% | [3]; at 1.2 µM -1% | [3]; at 3.7 µM -2% | [3]; at 11.0 µM 2% | [3]; at 33.0 µM 28% | [4]; [17] -1% | [4]; [18] 39% | [4]; at 50.0 µM 68.2% | [5]; at 1.2 µM -1% | [5]; at 3.7 µM -2% | [5]; at 11.0 µM -2% | [5]; at 33.0 µM 16%

CO[C@H](/C(C)=C/C=C/C(C)=C/c1coc(C)n1)[C@H](C)[C@H]1C[C@@H](O)[C@@]2(C)O[C@H]2/C=C/[C@@H](C)[C@@H]2C[C@@H](CC(=O)O2)C[C@H]2O[C@@H]2C(=O)O1
active: [6]; at 100.0 µM 93% | [7]; at 100.0 µM 93% | [9]; at 100.0 µM 94% | [10]; [18] 89% | [10]; at 100.0 µM 93% | [11]; [18] 93% | [11]; at 100.0 µM 93% | [12]; at 100.0 µM 91% | [13]; [18] 91% | [14]; at 100.0 µM 88% | [16]; at 33.0 µM 89% | [16]; [18] 95% | [16]; at 50.0 µM 83.3% | [16]; at 100.0 µM 96% | [1]; at 33.0 µM 81% | [1]; at 100.0 µM 92% | [2]; at 100.0 µM 94% | [3]; at 100.0 µM 91% | [4]; [18] 89% | [5]; at 100.0 µM 92%
inactive: [6]; at 1.2 µM 6% | [6]; at 3.7 µM -2% | [6]; at 11.0 µM 14% | [6]; at 33.0 µM 17% | [7]; at 1.2 µM 7% | [7]; at 3.7 µM -2% | [7]; at 11.0 µM 2% | [7]; at 33.0 µM 15% | [8]; at 1.2 µM -17% | [8]; at 3.7 µM -9% | [8]; at 11.0 µM -21% | [8]; at 33.0 µM -8% | [8]; at 100.0 µM -23% | [9]; at 1.2 µM -4% | [9]; at 3.7 µM -14% | [9]; at 11.0 µM -6% | [9]; at 33.0 µM 24% | [10]; at 1.2 µM -6% | [10]; at 3.7 µM -15% | [10]; [17] -9% | [10]; at 11.0 µM -26% | [10]; at 33.0 µM 4% | [10]; at 50.0 µM 39.1% | [11]; at 1.2 µM -9% | [11]; at 3.7 µM -5% | [11]; [17] -9% | [11]; at 11.0 µM -16% | [11]; at 33.0 µM 16% | [11]; at 50.0 µM 49.2% | [12]; at 1.2 µM -28% | [12]; at 3.7 µM -17% | [12]; at 11.0 µM -8% | [12]; at 33.0 µM -8% | [13]; [17] 15% | [13]; at 50.0 µM 20.6% | [14]; at 1.2 µM -24% | [14]; at 3.7 µM -17% | [14]; at 11.0 µM -13% | [14]; at 33.0 µM 1% | [15]; [17] 8% | [15]; [18] 54% | [15]; at 50.0 µM 19.4% | [16]; at 1.2 µM -19% | [16]; at 3.7 µM -10% | [16]; [17] 37% | [16]; at 11.0 µM 9% | [1]; at 1.2 µM -12% | [1]; at 3.7 µM -4% | [1]; at 11.0 µM -6% | [2]; at 1.2 µM 10% | [2]; at 3.7 µM 7% | [2]; at 11.0 µM 11% | [2]; at 33.0 µM 44% | [3]; at 1.2 µM 1% | [3]; at 3.7 µM 2% | [3]; at 11.0 µM -6% | [3]; at 33.0 µM 8% | [4]; [17] -9% | [4]; at 50.0 µM 33.4% | [5]; at 1.2 µM 0% | [5]; at 3.7 µM -12% | [5]; at 11.0 µM -14% | [5]; at 33.0 µM 6%

C[C@]12CCC3[C@@H](CC[C@@H]4c5nonc5CC[C@]34C)C1CCC2=O (some centres undefined)
inactive: [6]; at 1.2 µM 13% | [6]; at 3.7 µM 22% | [6]; at 11.0 µM 52% | [7]; at 1.2 µM 0% | [7]; at 3.7 µM -1% | [7]; at 11.0 µM 8% | [7]; at 33.0 µM 38% | [7]; at 100.0 µM 65% | [8]; at 1.2 µM 4% | [8]; at 3.7 µM 7% | [8]; at 11.0 µM 16% | [8]; at 33.0 µM 29% | [8]; at 100.0 µM 24% | [9]; at 1.2 µM 20% | [9]; at 3.7 µM 29% | [9]; at 11.0 µM 52% | [10]; at 1.2 µM 14% | [10]; at 3.7 µM 18% | [10]; [17] 27% | [10]; at 11.0 µM 65% | [10]; [18] 67% | [11]; at 1.2 µM 6% | [11]; at 3.7 µM 3% | [11]; [17] 15% | [11]; at 11.0 µM 29% | [11]; at 33.0 µM 54% | [11]; [18] -11% | [11]; at 50.0 µM 47.6% | [12]; at 1.2 µM 40% | [12]; at 3.7 µM 40% | [12]; at 11.0 µM 55% | [13]; [17] 33% | [13]; [18] 69% | [14]; at 1.2 µM 38% | [14]; at 3.7 µM 41% | [14]; at 11.0 µM 48% | [14]; at 33.0 µM 47% | [14]; at 100.0 µM 51% | [15]; [17] 39% | [15]; [18] 54% | [15]; at 50.0 µM 67.7% | [16]; at 1.2 µM 16% | [16]; at 3.7 µM 19% | [16]; [17] -11% | [16]; at 11.0 µM 38% | [16]; at 33.0 µM 61% | [16]; [18] 59% | [1]; at 1.2 µM 3% | [1]; at 3.7 µM 2% | [1]; at 11.0 µM 32% | [2]; at 1.2 µM 8% | [2]; at 3.7 µM 11% | [2]; at 11.0 µM 29% | [3]; at 1.2 µM 19% | [3]; at 3.7 µM 26% | [3]; at 11.0 µM 66% | [4]; [17] 37% | [4]; [18] 63% | [5]; at 1.2 µM 24% | [5]; at 3.7 µM 22% | [5]; at 11.0 µM 50%
active: [6]; at 33.0 µM 82% | [6]; at 100.0 µM 85% | [9]; at 33.0 µM 84% | [9]; at 100.0 µM 90% | [10]; at 33.0 µM 80% | [10]; at 50.0 µM 87.3% | [10]; at 100.0 µM 87% | [11]; at 100.0 µM 79% | [12]; at 33.0 µM 87% | [12]; at 100.0 µM 90% | [13]; at 50.0 µM 87.6% | [16]; at 50.0 µM 78.2% | [16]; at 100.0 µM 72% | [1]; at 33.0 µM 83% | [1]; at 100.0 µM 83% | [2]; at 33.0 µM 80% | [2]; at 100.0 µM 86% | [3]; at 33.0 µM 92% | [3]; at 100.0 µM 93% | [4]; at 50.0 µM 80.8% | [5]; at 33.0 µM 78% | [5]; at 100.0 µM 83%
